# Experimental data from PubChem BioAssay (NCI).
# About 83,000 compounds went through this panel and 20% of them were active in at least one assay; those are over-represented in the sample as a whole.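 Each cell line was grown in a 96-well plate and treated with one concentration of compound for 48 hours. Values below 10 were considered active.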 A number with no mark means an inactive call. Calls of active or inactive are those of the source.
# Tested on: U251 CNS
# Experiment: NCI-60 one-dose screen, 48 h (100 = growth as untreated, 0 = no growth, -100 = all killed)
# Settings: 10 µM unless noted
row,SMILES,growth
1,O=S(=O)(NCCNc1nccc(-c2c(-c3cccc(O)c3)nc3occn23)n1)c1ccccc1,95.4%
2,COc1ccc(C(=O)c2cc(C)c(OC)c(C)c2)c(OC)c1N(C(=O)CCl)C(=O)CCl,16.1%
3,O=C(/C=C/c1ccc[nH]1)c1ccc(-n2ccc(C(F)(F)F)n2)c(F)c1,88.7%
4,COc1ccc(C(=O)C2C(C#N)C(C#N)C3c4ccccc4C=CN23)cc1 (stereo not drawn),93.6%
5,c1ccc(-c2cn3c(ccc4ccccc43)n2)cc1,51.8%
6,CNC(=O)c1cccc(Cn2nc(C)c(NC(=O)c3ccc(COc4ccc(C(F)(F)F)cc4C)cc3)c2C)n1,44.7%
7,COc1ccc(OC)c(-c2cc(-c3ccc(Cl)cc3)c3c(N)c(C(=O)c4ccc(Cl)cc4)sc3n2)c1,101%
8,CCCOc1ccc(/C=N/Nc2cc(C)nc3ccc(Cl)cc23)cc1,-58.3% (active)
9,O=C(Cc1ccccc1)NNc1nc(Cl)nc(N2CCN(C(c3ccccc3)c3ccccc3)CC2)n1,99.9%
10,C#CCNC(=O)[C@H](Cc1ccccc1)NC(=O)[C@]12CC[C@@H](C(=C)C)[C@@H]1[C@H]1CC[C@@H]3[C@@]4(C)CCC(=O)C(C)(C)[C@@H]4CC[C@@]3(C)[C@]1(C)CC2,69.1%

# Tested on: PC-3 prostate
# Experiment: as above
# Settings: 10 µM unless noted
row,SMILES,growth
1,CC(=O)CCC(=O)OCc1cc(=O)c(O)co1,98.7%
2,O=C(c1nc2ccccc2[nH]1)C1C(c2ccc(Cl)cc2)C2CC3CCCC[C@H]3N2[C@@]12C(=O)Nc1cc(Cl)ccc12 (stereo partly drawn),31.9%
3,COc1cccc(-c2nc3occn3c2-c2ccnc(NCCNS(=O)(=O)c3cccc4ccccc34)n2)c1,99.6%
4,COc1cc(-c2n/c(=C\c3c(O)[nH]c4ccc(Cl)cc34)cc3c2=Nc2ccccc2-3)ccc1F,-8.04% (active)
5,NNC(=O)c1ccc(-n2nc(-c3ccccc3)c3ccccc32)cc1,69.4%
6,O=C1Nc2cc(-c3cccc(O)c3)ccc2/C1=C/c1ccc[nH]1,35.4%
7,COc1cccc(/C=N/NC(=O)c2cnn3c2NC(c2ccccc2)C3)c1Oc1ccccc1 (stereo not drawn),72.3%
8,S=c1cc(S)c2cc(Br)ccc2[nH]1,78.8%
9,O=C(NCCc1ccccc1)Nc1ccc2cc3ccc(NC(=O)NCCc4ccccc4)cc3nc2c1,19.3%
10,CCN(CC)CCCC(C)Nc1cc(O)cc2cccnc12 (stereo not drawn),86.8%
11,CCOC(=O)C1=C(C)NC(SCc2cc(=O)oc3ccc(F)cc23)=N[C@@H]1c1cccc2ccccc12,87.8%
12,COc1ccc(C(=O)c2cc(OC)c(OC)c(OC)c2)cc1O,20.4%
13,CCCOC(=O)N[C@H]1CCc2c(Cl)c(OC)c(OC)c(OC)c2-c2ccc(SC)c(=O)cc21,24%
14,Cc1ccc(/C=N/NC(=O)CSc2nc3ccccc3c(=O)n2Cc2ccc(S(N)(=O)=O)cc2)cc1,89.3%
15,O=C(CCN1CCCC1)Nc1ccc2c(NCCCCc3ccccc3)c3ccccc3nc2c1,-56.8% (active)
16,CSc1nc2sc3cccc(Cl)c3n2c(=N)c1C#N,90.8%
17,C#CCNC(=O)c1cccc2c1cc(C)n2-c1nc2c(c(NCc3ccccc3)n1)CCCC2,-18.2% (active)
18,Cc1ccc(S(=O)(=O)NNC(=O)/C(=C\c2ccc(Cl)cc2)c2nc3ccccc3s2)cc1,90.5%
19,O=[N+]([O-])CC(c1ccccc1)c1c[nH]c2ccccc12 (stereo not drawn),86.1%

row,SMILES,growth
1,Nc1nc(Nc2ccccc2SSc2ccccc2Nc2nc(N)nc(-c3ccc(C(F)(F)F)cc3)n2)nc(-c2ccc(C(F)(F)F)cc2)n1,29.5%
2,CCCCCC(=O)Oc1ccc(/C(=C(\C)c2ccccc2)c2ccc(OCCN3CCCCC3)cc2)cc1,72.2%
3,C/C(=N\Nc1cc(C)nc2ccc(Br)cc12)c1ccc([N+](=O)[O-])cc1,74.8%
4,COc1cccc(-c2ccc3c(c2)NC(=O)/C3=C\c2ccc[nH]2)c1,70.1%
5,CCC(=O)Oc1ccc(/C(=C(\C)c2ccccc2)c2ccc(OCCN3CCCCC3)cc2)cc1,72.8%
6,COc1cc(CC(=O)c2ccc(O)c(OC)c2)ccc1O,83.1%
7,Brc1ccc2[nH]cc(-c3cncn3CCc3ccccc3)c2c1,53.9%
8,CCNC(=O)Oc1ccc(/C(=C(\C)c2ccccc2)c2ccc(OCCCN(C)C)cc2)cc1,73.3%
9,O=C(/C=C/c1ccc(F)cc1)c1ccc(NC(=O)N2CCN(c3cc4c(cc3F)c(=O)c(C(=O)O)cn4C3CC3)CC2)cc1,96.6%
10,O=S(=O)(NCCNc1nccc(-c2c(-c3cccc(O)c3)nc3occn23)n1)c1ccccc1,85.3%
11,COc1ccc(C(=O)c2cc(C)c(OC)c(C)c2)c(OC)c1N(C(=O)CCl)C(=O)CCl,13.1%
12,O=C(/C=C/c1ccc[nH]1)c1ccc(-n2ccc(C(F)(F)F)n2)c(F)c1,48.1%
13,COc1ccc(C(=O)C2C(C#N)C(C#N)C3c4ccccc4C=CN23)cc1 (stereo not drawn),84.7%
14,c1ccc(-c2cn3c(ccc4ccccc43)n2)cc1,72.2%
15,CNC(=O)c1cccc(Cn2nc(C)c(NC(=O)c3ccc(COc4ccc(C(F)(F)F)cc4C)cc3)c2C)n1,34.6%
16,COc1ccc(OC)c(-c2cc(-c3ccc(Cl)cc3)c3c(N)c(C(=O)c4ccc(Cl)cc4)sc3n2)c1,81.4%
17,CCCOc1ccc(/C=N/Nc2cc(C)nc3ccc(Cl)cc23)cc1,48.6%
18,O=C(Cc1ccccc1)NNc1nc(Cl)nc(N2CCN(C(c3ccccc3)c3ccccc3)CC2)n1,81.5%
19,C#CCNC(=O)[C@H](Cc1ccccc1)NC(=O)[C@]12CC[C@@H](C(=C)C)[C@@H]1[C@H]1CC[C@@H]3[C@@]4(C)CCC(=O)C(C)(C)[C@@H]4CC[C@@]3(C)[C@]1(C)CC2,33%
